ALOX12 inh: inhibitors of human 12S-lipoxygenase ALOX12. P18054. purified 12hLO, xylenol orange hydroperoxide absorbance. Potency, µM (highest dose often 108 µM), most hits filed as inhibitors. hit rate 1.1% among 580,000. AID 1671190
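Hydroperoxide product was detected by ferrous iron/xylenol orange as the 573 to 405 nm absorbance ratio. Arachidonic acid at 40 uM (final) was turned over for 30 min at room temperature by 150 nM human 12hLO, pH 7.0 Hepes buffer, after 15 min compound preincubation.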
PLK1 PBD block: inhibitors of human PLK1 polo-box domain binding | Plk1 PBD binding of FITC phosphopeptide, fluorescence polarization | hit rate 2.8% among 360,000 | Potency, µM, hits mostly inhibitors | P53350; note: series mostly up to about 57 µM; nearly all actives have a fitted effect of over 65% in size
VDR inhibitor: vitamin D3 receptor (human) inhibition; hit rate 0.93% among 400,000; P11473; Potency, µM, actives largely listed as inhibitors; VDR-SRC2-3 peptide fluorescence polarization, 2 h
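After 23 nl compound addition and a short centrifugation, plates sat for 2 hours at ambient temperature; polarization of fluorescence then indicated loss of VDR binding to peptide SRC2-3.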
GCN5L2 inh: inhibitors of human GCN5L2 histone acetyltransferase; Q92830; GCN5L2 HAT assay, ThioGlo1 CoA-SH fluorescence; Potency, µM (top dose mostly 58.9 µM), actives largely listed as inhibitors; hit rate 0.21% among 390,000
Target sequence (Q92830 whole entry, looked up): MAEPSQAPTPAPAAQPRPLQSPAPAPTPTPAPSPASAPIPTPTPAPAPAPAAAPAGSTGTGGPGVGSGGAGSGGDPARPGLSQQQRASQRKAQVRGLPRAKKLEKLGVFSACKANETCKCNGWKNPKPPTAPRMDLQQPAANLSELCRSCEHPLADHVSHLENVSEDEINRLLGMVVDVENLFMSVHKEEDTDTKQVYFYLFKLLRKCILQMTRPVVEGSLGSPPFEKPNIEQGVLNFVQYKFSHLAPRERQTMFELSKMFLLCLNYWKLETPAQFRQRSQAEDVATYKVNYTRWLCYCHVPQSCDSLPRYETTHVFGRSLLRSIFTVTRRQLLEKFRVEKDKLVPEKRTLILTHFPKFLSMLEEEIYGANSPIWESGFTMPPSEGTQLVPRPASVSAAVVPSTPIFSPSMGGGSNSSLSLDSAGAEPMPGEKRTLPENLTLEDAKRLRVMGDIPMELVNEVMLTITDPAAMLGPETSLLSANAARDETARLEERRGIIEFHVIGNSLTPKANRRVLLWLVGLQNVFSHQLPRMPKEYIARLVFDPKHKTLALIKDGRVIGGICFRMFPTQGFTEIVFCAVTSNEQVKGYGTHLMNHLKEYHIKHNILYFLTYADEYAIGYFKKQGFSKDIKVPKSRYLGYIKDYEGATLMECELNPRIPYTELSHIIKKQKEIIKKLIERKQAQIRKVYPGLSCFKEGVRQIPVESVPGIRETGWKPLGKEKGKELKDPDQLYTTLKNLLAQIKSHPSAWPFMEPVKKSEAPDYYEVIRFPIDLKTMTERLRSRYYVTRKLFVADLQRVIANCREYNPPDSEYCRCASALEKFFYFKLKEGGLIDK
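ThioGlo1-coupled HAT assay: 20nM GCN5L2, 70uM acetyl-CoA, 75uM H3(1-25) peptide, pH 7.5. Fluorescence read at 340/540nm at start and after 20 min at room temperature.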
Of the large screens only hits and unclear results are named; the others gave an inactive call. Rows were chosen to be rich in hits. Some 3% of all compounds tested hit in one or more screens of this group. Calls come from the whole dose curve; as a rule, active = well fitted curve in the direction sought with a large enough effect; inconclusive = small, poorly fitted or top-dose-only effect, or another doubt; inactive = no such curve, though single readings can be large; an effect the other way counts as inactive or inconclusive.

O=C1NC(=S)NC1=Cc1ccco1	ALOX12 inh inconclusive, PLK1 PBD block 24µM, VDR inhibitor 28µM (no result: GCN5L2 inh)
O=C(O)CSc1c2c(nc3cc(C(=O)Nc4cccc(C(F)(F)F)c4)ccc13)CCC2	ALOX12 inh 45µM, PLK1 PBD block inconclusive
Cc1cc2occ(CC(=O)OCC(=O)Nc3sc4c(c3C#N)CCC(C)C4)c2cc1C (stereo unspecified)	none
CCCC1CCc2c(sc(N)c2C(N)=O)C1 (stereo unspecified)	ALOX12 inh inconclusive, PLK1 PBD block 27µM, VDR inhibitor inconclusive
O=C(Nc1ccc(-c2nc3ncccc3o2)cc1)c1ccco1	PLK1 PBD block 11µM, VDR inhibitor inconclusive
CC1=C(C)CS(=O)N(c2ccc(S(N)(=O)=O)cc2)C1 (stereo unspecified)	PLK1 PBD block 1.5µM, VDR inhibitor 7.9µM
O=C(Nc1cccc(Cl)c1)N1CCOC(CN(CC2CC2)C(=O)c2cccc(F)c2)C1 (stereo unspecified)	none (no result: PLK1 PBD block, VDR inhibitor, GCN5L2 inh)
COC(=O)c1cc2c(Cl)c(Cl)ccc2[nH]1	none (no result: PLK1 PBD block, VDR inhibitor, GCN5L2 inh)
O=C(O)c1cccc(Nc2ccc([N+](=O)[O-])c3nonc23)c1	none
COc1ccc(C(=O)COC(=O)CN2C(=O)C3C4CCC(C4)C3C2=O)cc1 (stereo unspecified)	PLK1 PBD block 24µM
CC(C)(CNC(=O)CCCNC(=O)C1CC1)c1ccccc1	none (no result: PLK1 PBD block, VDR inhibitor, GCN5L2 inh)
CC(C)n1cnc2nc(CSc3ccc(NC(=O)c4cccc(F)c4)cc3)cc(=O)n21	none (no result: PLK1 PBD block, VDR inhibitor, GCN5L2 inh)
COc1ccc(-c2csc(NC(C)=O)n2)cc1OC	PLK1 PBD block 27µM, VDR inhibitor inconclusive
COc1ccc(-c2ccc(C3C4C=CCCC4(C)C(=O)N3Cc3ccccc3)c(F)c2)cc1 (stereo unspecified)	none (no result: ALOX12 inh, PLK1 PBD block, GCN5L2 inh)
COc1ccc(C(NC(=O)CC(C)(C)C)c2ccccc2)cc1 (stereo unspecified)	none (no result: PLK1 PBD block, VDR inhibitor, GCN5L2 inh)
CC(C)N1CCN(CCN2CC3(CCN(C(=O)CCN)CC3)OC2=O)CC1	ALOX12 inh 18µM (no result: PLK1 PBD block, VDR inhibitor, GCN5L2 inh)
O=C(Cc1cccs1)NC1CCCC(C(F)(F)F)C1 (stereo unspecified)	none (no result: PLK1 PBD block, VDR inhibitor, GCN5L2 inh)
Cc1c(-c2nc3ccccc3[nH]2)c(NC(=O)CC(C)C)n(CC2CCCO2)c1C (stereo unspecified)	none (no result: PLK1 PBD block, VDR inhibitor, GCN5L2 inh)
Cc1ccc(NC(=S)NC(NC(=O)c2ccccc2C)C(Cl)(Cl)Cl)c(C)c1 (stereo unspecified)	ALOX12 inh 35µM
O=C(NCc1cccnc1)c1ccc(/C=C/c2ccc3ccccc3n2)cc1	none (no result: PLK1 PBD block, VDR inhibitor, GCN5L2 inh)
CCC1c2ccsc2CCN1C(=O)CCc1ccc(S(=O)(=O)N2CCCCC2)cc1 (stereo unspecified)	none (no result: PLK1 PBD block, VDR inhibitor, GCN5L2 inh)
COc1cccc(-c2cccc(-c3nc(C(=O)NCc4ccc5c(c4)OCO5)cc4c3[C@H](CCO)N(S(=O)C(C)(C)C)C4)c2)c1 (stereo partly specified)	ALOX12 inh 28µM (no result: VDR inhibitor, GCN5L2 inh)
CCN(CC)/C(Sc1ccccc1)=C(/C(Cl)=C(Cl)Cl)[N+](=O)[O-]	ALOX12 inh 7.9µM, PLK1 PBD block inconclusive
Cc1ccc(NC(=O)CN(C)C(=O)c2cccc(-n3cccc3)c2)cc1	ALOX12 inh 35µM, PLK1 PBD block inconclusive, GCN5L2 inh inconclusive
CC(C)N(CCNC(=O)c1cc(C2CC2)nc2ccccc12)C(C)C	none (no result: PLK1 PBD block, VDR inhibitor, GCN5L2 inh)
Cn1cc(C(=O)N2CCN(S(=O)(=O)c3cc(F)ccc3F)CC2)c2ccccc21	none (no result: PLK1 PBD block, VDR inhibitor, GCN5L2 inh)
COc1ccccc1NS(=O)(=O)c1cc(NC(=O)c2sccc2C)ccc1N1CCCC1	PLK1 PBD block 6.7µM, VDR inhibitor 89µM
COCCN1CCn2c(nc3cc(C(=O)NC(C)C)ccc32)C1	none (no result: PLK1 PBD block, VDR inhibitor, GCN5L2 inh)
COCCNc1nc(-c2c(C)noc2C)nc2ccccc12	none (no result: PLK1 PBD block)
Cc1ccc(F)cc1NC(=O)CCc1c(C)nn(-c2ccc(N3CCCC3)nn2)c1C	none (no result: PLK1 PBD block)
CC1(C)CC(NS(=O)(=O)c2ccc(Cl)cc2)CC(C)(C)N1	VDR inhibitor 89µM
COc1ccc(C2=NN(c3ccccc3)C(=O)/C2=C\c2ccc(O)c(OC)c2)cc1	PLK1 PBD block inconclusive
O=C1C2CCCN2C(=O)N1CCCN1CCN(c2cccc(Br)c2)CC1 (stereo unspecified)	ALOX12 inh 4µM, GCN5L2 inh inconclusive
CCn1c(SCc2cc(OC)c(OC)cc2Br)nc2cc(S(N)(=O)=O)ccc21	none (no result: PLK1 PBD block, VDR inhibitor, GCN5L2 inh)
CC(C)NC(=O)CNC(=O)CCc1ncc(-c2ccc(F)cc2F)o1	none (no result: PLK1 PBD block, VDR inhibitor, GCN5L2 inh)
CC1CC(C)CN(C(=O)Cn2ncc3c([nH]c4ccccc43)c2=O)C1 (stereo unspecified)	PLK1 PBD block 24µM
COc1cc(/C=C(\C#N)C(=O)Nc2cccc(C(=O)O)c2)ccc1OCc1ccc(Cl)cc1	none
CCc1ccccc1NC(=S)Nn1cnnc1	ALOX12 inh inconclusive (no result: PLK1 PBD block, VDR inhibitor)
Nc1cc(N)nc(SCC(=O)NCc2ccc3c(c2)OCO3)n1	PLK1 PBD block 6µM, VDR inhibitor inconclusive
C#Cc1cccc(NC(=O)c2nccnc2N)c1	none (no result: PLK1 PBD block, VDR inhibitor, GCN5L2 inh)
O=C(O)c1cccc(-c2ccc(/C=C3/SC(=Nc4ccccc4)N(Cc4cccnc4)C3=O)o2)c1	ALOX12 inh inconclusive, PLK1 PBD block 24µM
O=C(CCN1C(=O)C2C3CC(C(Br)C3Br)C2C1=O)OCC(=O)c1ccc([N+](=O)[O-])cc1 (stereo unspecified)	none (no result: PLK1 PBD block, VDR inhibitor, GCN5L2 inh)

Screening results from PubChem BioAssay.
